Measurements published in PubChem BioAssay AID1851 (National Center for Advancing Translational Sciences (NCATS), 2009).
“And” between values parts separate entries of the source, which are not always exact repeats. Equal values may be shown once. About 5,800 (36%) of roughly 16,000 compounds were called active. Inconclusive results (about 23%) are left out. Some of the results follow. A number with no mark means an inactive call. The call rests on the fitted dose curve; in most records, active means well fitted curve in the direction sought with a large enough effect; inconclusive means small, poorly fitted or top-dose-only effect, or effect the other way; inactive means no such curve, though single readings can be large or run the other way.

molecular target: Cytochrome P450 2C19 (Homo sapiens) (UniProt P33261); assay: Cytochrome panel assay with activity outcomes; conditions: recombinant CYP, pro-luciferin dealkylation, luminescence, p450-cyp2c19; series mostly up to 57.1 µM; activity, negative = inhibition: at the top concentration
On the % scale 0 is the no-effect control and ±100 the full control effect.

Cytochrome P450 2C19 (Homo sapiens), sequence (P33261 whole entry, looked up): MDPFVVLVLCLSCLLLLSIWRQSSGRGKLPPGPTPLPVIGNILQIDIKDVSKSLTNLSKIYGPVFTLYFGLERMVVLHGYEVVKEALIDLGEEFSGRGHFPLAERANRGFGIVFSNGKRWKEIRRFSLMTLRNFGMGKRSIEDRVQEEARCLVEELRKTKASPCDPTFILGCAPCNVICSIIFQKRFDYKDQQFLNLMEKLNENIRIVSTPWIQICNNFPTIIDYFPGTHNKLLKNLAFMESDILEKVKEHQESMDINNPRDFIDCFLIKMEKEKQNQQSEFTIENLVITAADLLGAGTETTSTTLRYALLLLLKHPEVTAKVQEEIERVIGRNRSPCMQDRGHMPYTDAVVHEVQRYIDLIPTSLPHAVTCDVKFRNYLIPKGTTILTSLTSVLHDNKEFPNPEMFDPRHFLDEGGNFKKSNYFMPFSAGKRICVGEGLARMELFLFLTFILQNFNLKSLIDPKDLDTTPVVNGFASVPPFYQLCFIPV

Row | SMILES | activity, negative = inhibition | AC50
1 | Cc1ccc(CN(C(=O)c2cc3ccccc3oc2=O)C2CCS(=O)(=O)C2)cc1 (stereo not drawn) |  | 14.1 µM (active)
2 | O=c1c2ccc([N+](=O)[O-])c3cccc(c32)c2nc3ccccc3n12 | -7.67% | 
3 | N#CC1=C(N)OC2=C(CC/C2=C\c2ccccc2)C1c1ccccc1 (stereo not drawn) |  | 1.58 µM (active)
4 | O=C(c1cnccn1)N1CCC[C@@]2(CCN(c3ncccn3)C2)C1 | 19.2% | 
5 | C[C@H]1CN(S(=O)(=O)c2cccc3cnccc23)CCN1 | -17.5% | 
6 | COc1cc2c(cc1OC)C(C(=O)N1CCN(c3ccccn3)CC1)C(c1cccs1)N(C)C2=O (stereo not drawn) | -24.5% | 
7 | Cc1ccc(OCC(=O)NNC(=O)c2cc3ccccc3o2)cc1 | -12.6% | 
8 | CCNc1ncc2nc(-c3cccs3)c(=O)n(C[C@H]3CCCO3)c2n1 | -9.35% | 
9 | COc1ccc(C(=O)Nc2ccc3c(c2)nc(CN2CCN(C(C)=O)CC2)n3C)cc1 | 2.91% | 
10 | COCCn1c(=O)c(-c2cc(F)cc(F)c2)nc2cnc(N3CCN(C)CC3)nc21 | -24.9% | 
11 | COc1ccc(NC(=S)N(CCc2nc3cc(C)c(C)cc3[nH]2)Cc2cccnc2)cc1 |  | 14.1 µM (active)
12 | CC(C)(C[C@@]1(C)NC(=O)NC1=O)OCc1ccccc1 | 18.1% [at 11.4 µM] | 
13 | COc1ccc(-c2nc3cnc(N(C)C)nc3n(CCc3ccccc3)c2=O)cc1 | -21.6% | 
14 | CCN(CC)C(=O)C(=O)N/N=C/c1cccc(Br)c1 |  | 22.4 µM (active)
15 | Nc1nc(SCC(=O)Nc2ccccc2Sc2ccc(Cl)cc2)n[nH]1 |  | 0.0631 µM (active)
16 | CCS(=O)(=O)N1CCC(C(=O)NCC2CCCO2)CC1 (stereo not drawn) | -8.97% | 
17 | O=C(O)[C@@H](O)[C@@H](O)[C@@H](O)[C@@H](O)c1nc2ccccc2s1 |  | 3.16 µM (active)
18 | N#Cc1cccc(-c2cc(NCc3cccs3)ncn2)c1 |  | 10 µM (active)
19 | CC(=O)Nc1cccc(C(=O)OC(C(=O)c2ccc(C)c(C)c2)c2ccccc2)c1 (stereo not drawn) |  | 3.98 µM (active)
20 | CCC(Sc1nc2cc3c(cc2c(=O)n1Cc1ccco1)OCO3)C(=O)Nc1cccc(OC)c1 (stereo not drawn) |  | 7.08 µM (active)
21 | CCCc1cc(=O)[nH]c(SCc2cc(Cl)ccc2OC(F)F)n1 |  | 2.82 µM (active)
22 | CC(=O)N1CCN(c2nc(C)nc3sc4c(c23)CCC(C)C4)CC1 (stereo not drawn) |  | 4.47 µM (active)
23 | Cc1cccc(C(=O)N/N=C/c2ccc(OCC(=O)N3CCCCC3)cc2)c1 | -68.9% | 
24 | CN(C)CCCc1c2ccccc2nc2ccc(Cl)cc12 | 7.79% [at 11.4 µM] | 

Row | SMILES | activity, negative = inhibition | AC50
25 | Cc1cc(=O)oc(C)c1C(=O)N1CCCCC1 |  | 4.47 µM (active)
26 | CCn1c(SCc2ccc(Cl)cc2Cl)nc2nc3c(cc2c1=O)CCCC3 |  | 3.98 µM (active)
27 | O=S1(=O)N[C@H]2CC[C@@H]3NS(=O)(=O)N[C@H]4CC[C@H](N1)N4S(=O)(=O)N23 | 11.2% [at 11.4 µM] | 
28 | c1ccc2cc(Sc3ncnc4c3oc3ccccc34)ccc2c1 |  | 2 µM (active)
29 | Cn1cc(-c2nc3cnc(N4CCNCC4)nc3n(C3CC3)c2=O)c2ccccc21 |  | 20 µM (active)
30 | CCCC[C@@H]1C[C@H]1C(NC(=O)c1ccccc1)c1ccc(Cl)cc1 (stereo partly drawn) |  | 0.631 µM (active)
31 | Cc1ccc(OCC(=O)Nc2ccccc2N2CCOCC2)c(C)c1 |  | 3.98 µM (active)
32 | Cc1ccc(NS(=O)(=O)c2ccc(OCC(=O)Nc3cccc([N+](=O)[O-])c3)c(C)c2)cc1 |  | 2 µM (active)
33 | Cc1cnc(CNc2cc(-c3ccc(C(=O)N(C)C)cc3)ncn2)cn1 | 13.1% | 
34 | O=C(CSC1=NCCN1)Nc1ccccc1 | -1.95% [at 11.4 µM] | 
35 | COC(=O)c1ccc(Cl)c(NC(=O)c2ccc(-c3ccccc3)cc2)c1 | -8.48% | 
36 | Cc1ccc(C(=O)NCCCN2CCOCC2)cc1N1CCCC1=O | -14.7% | 
37 | Cn1cccc1C(=O)N1CCC[C@@]2(CCN(c3ccncc3)C2)C1 |  | 6.31 µM (active)
38 | COc1ccccc1NC(=O)CC1COc2ccccc2O1 (stereo not drawn) |  | 7.08 µM (active)
39 | Cc1ccc(COn2c(-c3ccc(Cl)cc3)nc3ccc([N+](=O)[O-])cc32)cc1 |  | inactive
40 | N[C@@H](Cn1cc(F)c(=O)[nH]c1=O)C(=O)O | -26.3% | 
41 | CCN1CCCC1CNC(=O)C(=O)Nc1ccccc1OC (stereo not drawn) | -21.8% | 
42 | CC(=O)OC[C@@H]1O[C@@H](O/N=C2/C[C@@H](O)[C@@H](O)[C@@H]3[C@H]4C(=O)N(c5ccc(F)cc5F)C(=O)[C@@H]4CC[C@@H]23)[C@H](OC(C)=O)[C@H](OC(C)=O)[C@@H]1OC(C)=O | 51.5% [at 11.4 µM] | 
43 | Cc1cccc(NC(=O)C2(c3ccccc3)CC2(Cl)Cl)c1 (stereo not drawn) |  | 1 µM (active)
44 | CCCNC(=O)c1c(C)cc(=O)oc1C | 3.91% | 
45 | COC(=O)c1nn(-c2ccc(OC)cc2)c(=O)cc1Oc1cccc(Cl)c1 |  | 14.1 µM (active)
46 | CC(=O)OC[C@@H]1O[C@H](C/C=N\O[C@@H]2O[C@H](COC(C)=O)[C@@H](OC(C)=O)[C@H](OC(C)=O)[C@H]2OC(C)=O)C=C[C@@H]1OC(C)=O | 12.3% [at 11.4 µM] | 
47 | Cc1c(C(=O)Nc2cccc(C(F)(F)F)c2)oc2ccc(S(=O)(=O)N3CCOCC3)cc12 |  | 7.94 µM (active)
48 | CCn1c(SCC(=O)Nc2sc3c(c2C(N)=O)CCC(C)C3)nnc1-c1ccco1 (stereo not drawn) |  | 7.08 µM (active)

Row | SMILES | activity, negative = inhibition | AC50
49 | C[C@H](N)C(=O)O | 30.8% | 
50 | CCS(=O)(=O)N(C)[C@@H]1c2cc(C#N)ccc2OC(C)(C)[C@H]1O | -11.7% | 
51 | FC(F)(F)c1cccc(NC(=S)Nc2ccc(Cl)cc2Cl)c1 |  | 0.282 µM (active)
52 | COc1ccc(-n2c(=O)c(-c3cccc(C#N)c3)nc3cnc(N4CCNCC4)nc32)cc1 | -21.4% | 
53 | COc1ccc(-n2c(=O)c(C)nc3cnc(N(C)C)nc32)cc1 | 9.33% | 
54 | CCNc1ncc2nc(-c3cccs3)c(=O)n(C)c2n1 | 2.33% | 
55 | c1ccc(NCCSc2nc3ccccc3s2)cc1 |  | 0.398 µM (active)
56 | N#Cc1ccc(CN2CCC3(CC2)CCN(S(=O)(=O)c2ccccc2)CC3)cc1 | 5.6% | 
57 | CCOC(=O)C(C)(C)[C@H](O)C(C)C | 3.67% [at 11.4 µM] | 
58 | CCOc1ccccc1OCCOc1ccc(F)cc1 |  | 4.47 µM (active)
59 | Cc1cccc(NC(=S)NC(=O)c2cccs2)n1 |  | 3.55 µM (active)
60 | Cc1nnc(-c2cnn(-c3ccccc3)c2N)n1Cc1ccc(F)cc1 |  | 17.8 µM (active)
61 | CC(C)CN1CCCC2(CCN(C(=O)c3cccn3C)CC2)C1 | 23.7% | 
62 | Cc1nc2cnc(Oc3ccccc3)nc2n(C2CC2)c1=O | -18.6% | 
63 | O=c1cnc2cnc(N3CCOCC3)nc2n1C1CC1 | -17.2% | 
64 | CN(C)C(=O)c1ccc(-c2cc(N(C)Cc3ccco3)ncn2)cc1 | -41.6% | 
65 | COc1cccc(C(=O)Nc2cc(C(F)(F)F)ccc2Cl)c1 |  | 7.08 µM (active)
66 | COc1ccc(-c2cc(C(F)(F)F)nc(N3CCOCC3)n2)cc1OC |  | 2.24 µM (active)
67 | Cc1noc(NS(=O)(=O)c2ccc(N/C=C/C(=O)c3ccc4c(c3)OCO4)cc2)c1C | 1.16% | 
68 | S=C(NCc1ccco1)N1CCN(Cc2ccco2)CC1 |  | 15.8 µM (active)
69 | COc1ccc(-n2c(=O)c(-c3cccs3)nc3cnc(Oc4ccccc4)nc32)cc1 | -6.86% | 
70 | CN1CC[C@@]2(CCCN(C(=O)c3cccn3C)C2)C1 | 12.9% | 
71 | C/C(CCN1CCc2nc(-c3ccccc3)c(-c3ccccc3)cc2C1)=N\O[C@@H](C)c1cn([C@@H]2COC[C@@H]2O)nn1 | 3.9% [at 11.4 µM] | 
72 | CCCCN1C(=O)CC(Sc2ccccc2C(=O)O)C1=O (stereo not drawn) | -28.3% | 

Row | SMILES | activity, negative = inhibition | AC50
73 | Cc1ccc(S(=O)(=O)N[C@H]2COC(=O)[C@H](C)COC(=O)[C@H](C)NC(=O)C/C=C\[C@H]2C)cc1 | 16.6% [at 11.4 µM] | 
74 | CCc1ccc(OCC(=O)NNC(=O)CSc2ncnc3sc(C)c(C)c23)cc1 |  | 11.2 µM (active)
75 | CS(=O)(=O)N1N=C(c2ccc(Br)cc2)CC1c1ccc2c(c1)OCO2 (stereo not drawn) |  | 0.178 µM (active)
76 | Cc1cc(Cn2cnc3c2C[C@@H](C(=O)O)N(C(=O)C(c2ccccc2)c2ccccc2)C3)ccc1N(C)C |  | 1.58 µM (active)
77 | Cc1ccc(C(=O)CN(C(=O)c2ccc(Cl)cc2)N2C(=O)c3ccccc3C2=O)cc1 |  | 15.8 µM (active)
78 | COc1ccc(-c2nc3cnc(N4CCN(C)CC4)nc3n(C)c2=O)cc1 | -40.9% | 
79 | CCCC1(C(=O)OC)C=C2C(=C(c3ccccc3)C(=O)C2C)CN1 (stereo not drawn) |  | 7.94 µM (active)
80 | COc1ccc(C(C(=O)NC2CCCC2)N(C(=O)c2snc(-c3ccc(F)cc3)c2N)c2ccccc2)cc1 (stereo not drawn) | -13% | 
81 | COC(=O)c1c(NC(C)=O)sc(Cc2ccccc2)c1C |  | 4.47 µM (active)
82 | COc1ccc2[nH]cc(CCNc3ncncc3-c3ccc(N(C)C)cc3)c2c1 |  | 1.58 µM (active)
84 | O=C(c1cc(C(F)(F)F)cc(C(F)(F)F)c1)N1CCC[C@@]2(CCN(Cc3ccccc3)C2)C1 | -36% | 
85 | CC(C)(C)[Si](C)(C)c1c2c(nc3ccc(OCc4ccccc4)cc13)-c1cccc(=O)n1C2 | -35.1% | 
86 | Cc1cc(NC(=O)CSc2ccc3nnc(-c4ccc(F)cc4)n3n2)no1 | -26.1% | 
87 | COc1ccccc1N1CCN(Cc2cc(=O)n3ccsc3n2)CC1 |  | 17.8 µM (active)
88 | Cn1cccc1C(=O)N1CCC2(CC1)CN(C(c1ccccc1)c1ccccc1)C2 | -38.6% | 
89 | CN(Cc1ccco1)c1ncncc1-c1cccc(C#N)c1 |  | 20 µM (active)
90 | N[C@@](CCc1ccccc1)(C(=O)O)c1ccccc1 | -19.5% [at 11.4 µM] | 
91 | CN(C)CC[C@@H](c1ccccc1)c1ccccn1 |  | inactive
92 | CCC/C=C(\CCC)C(NS(=O)(=O)c1ccc(Cl)cc1)c1ccc(C(=O)OC)cc1 (stereo not drawn) |  | 1.58 µM (active)
93 | CCOc1ccc(C(=O)O)cc1OC | -14.7% | 
